Here are results for 114 molecules from PubChem BioAssay AID2401 (Southern Research Specialized Biocontainment Screening …, 2010).

Screen size: about 2,200 compounds; about 530 (24%) were called active.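 The calls were made as follows: active = inhibition above a set limit at one or more concentrations of the dose series; inactive = inhibition under that limit at every dose.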 The list is a sample of the results. Where a call stands in place of a potency, no number is given. Potency and affinity values are given separately.

The nature of the assay: S. Typhimurium nonspecific reporter signal inhibition – Salmonella Typhimurium, GFP fluorescence, counter-screen for PhoP regulon inhibitor project, dose response (AID 2401).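 Also: S. typhimurium with Mg-insensitive nmpC-GFP reporter grown at 10 µM Mg2+; drop in reporter fluorescence reflects general culture growth inhibition.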 Conditions: 4 h; series mostly up to 150 µM. Background: The purpose of a counterscreen is to sort out artefacts and off-target activity.
Turning to `CN1CCN(C(c2cccc(C(F)(F)F)c2)c2nnnn2C(C)(C)C)CC1` (centres undefined), the result was inactive. In the case of `C#CCN1C(=O)C(O)(CC(=O)c2ccc(OC)c(OC)c2)c2ccccc21` (centres undefined) it was “inactive”. In the case of `CCCCn1cnc2sc(-c3ccccc3)cc2c1=O` it was “inactive”. In the case of `O=C(Nc1ccc2c(c1)OCO2)c1cnn2cccnc12` it was “inactive”; in that of `CN(C)S(=O)(=O)Oc1ccsc1C(=O)Nc1ccccc1Cl`, “inactive”; in that of `CCSc1cc(N2CCCC2)nc(-c2cccc(C)c2)n1`, “inactive”. Regarding `CC(C)c1ccc(C2C3CSCC=C3C(C#N)=C(N)C2(C#N)C#N)cc1` (centres undefined), the molecule was called inactive. Then `Cn1c(CN2CCCCC2)nc2cc(NS(=O)(=O)c3ccc(Cl)cc3)ccc21`, with “inactive”; and `COc1ccc(S(=O)(=O)N2Cc3ccccc3CC2C(=O)N2CCOCC2)cc1OC` (centres undefined), with “inactive”; and `Clc1ccc(SCCCCn2ccnc2)cc1`, with “inactive”. In the case of `O=c1[nH]c(NNC(=S)NCc2ccccc2)nc2c1C1(CCCCC1)Cc1ccccc1-2` it was “inactive”; in that of `O=S1(=O)C=CC(Nc2cccc(Cl)c2)C1` (centres undefined), “inactive”. In the case of `O=C(CSc1nnc2c(Cl)cc(Cl)cn12)NC1CCS(=O)(=O)C1` (centres undefined) it was “inactive”. With `CCc1cccc(NC(=O)Nc2cccs2)c1`, the molecule was called inactive. In the case of `COc1cccc2c(=O)c3c(cnn3C)n(C)c12` it was “inactive”. In the case of `COC(=O)c1cccc(NC(=O)CCCOc2ccccc2)c1` it was “inactive”; in that of `O=C(NCc1cccs1)c1cccc(Nc2nc3ccc(Br)cc3[nH]2)c1`, “inactive”. On to `Cn1c(=O)n(CC(=O)Nc2ccccc2)c2ccccc21`, for which the outcome was inactive. For `O=C(O)C1CC=CCC1C(=O)NC12CC3CC(CC(C3)C1)C2` (centres undefined), the call was inactive. Then `O=C(OCc1nnc(-c2ccccc2)o1)c1ccc(S(=O)(=O)NCc2ccco2)cc1`, with “inactive”; and `CCOC(=S)SCC(=O)Nc1nc(-c2ccccc2)cs1`, with “inactive”; and `COc1ccc(-c2csc(NC(=O)C3CCCO3)n2)cc1` (centres undefined), with “inactive”. For `Cc1ccc(NC(=O)CCN2CCc3ccccc3C2)cc1`, the molecule was classed as inactive. In the case of `Cc1nc(NC(=O)c2ccccc2)sc1-c1csc(Nc2ccc(F)cc2)n1` it was “inactive”; in that of `CN(C)CC(=O)Nc1nc(-c2ccccc2)cs1`, “inactive”.

As to `Cc1ccc(C[n+]2cc(-c3ccc(Cl)cc3)n3c2CCC3)cc1`, the molecule was called inactive. For the molecule `CCOC(=O)C1=C(C)N(CCO)C(=O)NC1c1cccc(O)c1` (centres undefined), the molecule was classed as inactive.

Turning to `CCCNC(=O)CSc1nnc(C)s1`, the outcome was inactive. Then `Cc1nc2c(Cl)cccc2c2c1CC(CBr)O2` (centres undefined), with “inactive”.

As for `CCC1=NNc2cccc3c(OC)ccc1c23`, the call was inactive.

`COc1ccc(-c2c/c(=N\c3nc(-c4ccccc4)c(C)s3)c3ccccc3o2)cc1O`: the result was inactive. In the case of `COC(=O)c1c(C)oc2ccc(NS(=O)(=O)c3cccs3)cc12` it was “inactive”. In the case of `O=C(CCNS(=O)(=O)c1cccc2nsnc12)NCc1cccs1` it was “inactive”. Then `O=C(NCc1cccs1)[C@@H]1CSC2c3ccccc3C(=O)N21` (some centres undefined), with “inactive”. With `Nc1cc(N)nc(SCc2cc(=O)oc3cc4c(cc23)CCC4)n1`, the call was inactive.

As to `CCCn1c(SCC(=O)c2c(C)[nH]c(C)c2C(=O)OCC)nc2ccccc21`, the call was inactive. In the case of `O=C(CCCN1C(=O)CCC1=O)Nc1ccc2c(c1)OCCO2` it was “inactive”; in that of `CCCCCNS(=O)(=O)c1cc(C)ccc1OC`, “inactive”. For the molecule `CCCCn1nnnc1NCc1cc(OC)c(OC)cc1OC`, the result was inactive. In the case of `Cc1ccc(S(=O)(=O)NCCC(=O)OCn2nnc3ccccc3c2=O)cc1` it was “inactive”; in that of `COc1ccc(-c2nnn(CC(=O)N(Cc3ccco3)C(C(=O)NCC3CCCO3)c3ccco3)n2)cc1` (centres undefined), “inactive”. In the case of `COC(=O)c1cc(C#N)c(Oc2ccc(F)cc2)nc1C` it was “inactive”; in that of `O=C1C(c2ccc(F)cc2)N(Cc2ccc3c(c2)OCO3)C(=O)CN1C1CCCCCC1` (centres undefined), “inactive”. Then `Cc1ccc(-c2[nH]c(-c3ccc(Cl)cc3)nc2SCC(=O)NCC2CCCO2)cc1` (centres undefined), with “inactive”; and `COc1cc(C(=O)NC(=S)Nc2ccc3oc(=O)ccc3c2)cc(OC)c1OC`, with “inactive”; and `Cc1nc(N2CCN(c3ccccc3)CC2)nc2c1C(=O)CC(C)C2` (centres undefined), with “inactive”. In the case of `O=C(Nc1ccc2oc(-c3ccc(Cl)c(Cl)c3)nc2c1)c1ncn[nH]1`, the molecule was classed as inactive. In the case of `O=C(OCc1ccccc1)c1cn(-c2ccccc2)nc1-c1ccncc1` it was “inactive”; in that of `CCc1ccc(C(c2c(C)nn(-c3ccccc3)c2N)c2c(C)nn(-c3ccccc3)c2N)cc1`, “inactive”; in that of `O=C(NCc1ccccn1)c1cn(-c2ccccc2)nc1-c1ccc(Cl)cc1`, “inactive”. Then `O=C(COC(=O)c1cn(-c2ccccc2)nc1-c1ccccc1)c1cccc([N+](=O)[O-])c1`, with “inactive”; and `C/C(=N\N=C(/N)SC1CC(=O)N(c2cccc(Cl)c2)C1=O)c1cccs1` (centres undefined), with “inactive”. In the case of `Cc1ccc(-n2ncc3c(N4CCN(c5ccccc5)CC4)ncnc32)c(C)c1` it was “inactive”; in that of `Cc1ccccc1-n1c(=O)c2ccccc2n2cnnc12`, “inactive”; in that of `CCCn1nnc(NC(=O)c2ccc(Br)o2)n1`, “inactive”. Consider `Cc1ccc(NC(=O)COc2ncnc3c(Cl)cc(Cl)cc23)cc1[N+](=O)[O-]`, for which the outcome was inactive. Then `Cc1cc([N+](=O)[O-])cc2ncccc12`, with “inactive”; and `O=C(NCc1cccnc1)c1ccc(Cl)cc1[N+](=O)[O-]`, with “inactive”. As to `CC1(C)CC(=O)C2=C(C1)N(c1ccc(F)cc1)C(N)=C(C#N)C2c1cccs1` (centres undefined), the result was inactive. With `CCn1c(=O)c(=O)[nH]c2cc(C(=O)NCC3CCCCC3)ccc21`, the outcome was inactive. In the case of `O=c1c2c([nH]c3ccccc13)CCCCC2`, the call was inactive.

Take `Cc1cc(NC(=O)c2ccco2)ccc1-n1cnnn1`: the molecule was classed as inactive.

As for `c1ccc(CSc2nnc(-c3ccncc3)o2)cc1`, the molecule was classed as inactive.

For `O=C1Nc2ccc(F)cc2C12SCCS2`, the molecule was called inactive. Then `CC(=S)c1c(C)cc2cc(C)ccn12`, with “inactive”; and `COc1ccc(N=c2cc(-c3ccc(OC)cc3)oc3ccccc23)cc1`, with “inactive”.

For the molecule `CN1C(=S)N(c2ccccc2)C(=O)/C1=C/c1ccco1`, the molecule was called inactive. In the case of `CCn1c(SCc2ccc(F)cc2)nc2ccccc2c1=O` it was “inactive”; in that of `COC(=O)c1ccc(CSc2nnnn2-c2ccccc2)o1`, “inactive”; in that of `CCOC(=O)c1cnc2ccccc2c1Nc1ccc2c(c1)OCCO2`, “inactive”. In the case of `Nc1ccc(Nc2ccccc2)c(Cl)c1` it was “inactive”. Then `CCOc1ccc(CNc2ccc(N3CCCC3)cc2)cc1`, with “inactive”; and `Cc1cccc(Nc2nc(N)nc(CN3CCN(c4ccccc4)CC3)n2)c1`, with “inactive”. In the case of `CCOc1ccc(Nc2nc(NCCN3CCOCC3)nc(OC)n2)cc1`, the molecule was called inactive. In the case of `CCc1ccc(Nc2nc(N)nc(CSc3nc4ccccc4s3)n2)cc1`, the result was inactive. In the case of `C=CCN=C(NC#N)SCc1ccccc1Cl` it was “inactive”. Then `Cc1ccc(NC(=O)C2CC(=O)NC(N3CCCCC3)=N2)cc1Cl` (centres undefined), with “inactive”; and `COC(=O)N1CCN(c2ccc(Cl)c(Cl)c2)CC1`, with “inactive”; and `O=C(COc1ncnc2sccc12)N1CCN(S(=O)(=O)c2ccc(Cl)cc2)CC1`, with “inactive”. In the case of `CC1CCN(C(c2cc3cc4c(cc3[nH]c2=O)OCO4)c2nnnn2CC2CCCO2)CC1` (centres undefined), the result was inactive.

For the molecule `CCOC(=O)C[n+]1c(C)sc2ccc(OC)cc21`, the outcome was inactive. Then `COc1ccc(C)cc1Nc1nc(-c2c(C)[nH]c3ccccc23)cs1`, with “inactive”; and `CCOC(=O)c1c(N)ssc1=S`, with “inactive”.

In the case of `O=c1[nH]c(NCc2ccco2)nnc1Cc1ccccc1Cl`, the call was inactive.

As to `N/C(=N\OC(=O)c1ccc(F)cc1)c1nonc1N`, the call was inactive. In the case of `O=C(c1ccccc1)N1CCN(c2ccc([N+](=O)[O-])c(NCc3ccco3)c2)CC1` it was “inactive”; in that of `O=C(NC(=Nc1ccccc1)N1CCOCC1)Nc1ccccc1`, “inactive”.

As for `COc1ccc(C(=O)On2c(-c3ccc(Br)cc3)nc3ccccc3c2=O)cc1`, the result was inactive. In the case of `Cc1cc(-c2csc(N)n2)c(C)n1-c1ccccc1` it was “inactive”.

Regarding `N#CC1=C(N)N=C(SCc2cccc3ccccc23)C(C(N)=O)C12CCCCC2` (centres undefined), the molecule was classed as inactive. In the case of `CCCCC1CCC(C(=O)Nc2ccccc2)CC1` (centres undefined) it was “inactive”; in that of `Cc1ccc(CCNC(=O)C2CCCN(S(=O)(=O)c3c(C)noc3C)C2)cc1` (centres undefined), “inactive”; in that of `c1ccc2c(c1)ncn2CCCCOc1ccc2c(c1)CCC2`, “inactive”. Then `O=C(c1ccc(CSc2nc3ccncc3[nH]2)cc1)N1CCN(c2cccc(Cl)c2)CC1`, with “inactive”; and `CC(=O)N1N=C(c2ccco2)CC1c1ccc(Br)cc1` (centres undefined), with “inactive”. With `OCCCNc1nc(-c2ccc(Cl)cc2)nnc1-c1ccc(Br)cc1`, the call was inactive. In the case of `CC(C)[C@@H]1CC[C@@H](C)C[C@H]1OC(=O)C[n+]1cc(-c2ccc(Cl)cc2)n2c1CCCCC2` it was “inactive”; in that of `COc1ccc(-n2c(CNc3ccc(C)cc3)nnc2SCc2ccccc2)cc1`, “inactive”; in that of `Cn1cc(-c2nnnn2-c2cccc(C(F)(F)F)c2)c(C(F)(F)F)n1`, “inactive”. Then `CCn1c(CNC(=O)c2cccc(C)c2)nc2ccccc21`, with “inactive”. Then `COc1ccccc1-c1c(C#N)c(N)nc2c1CCc1ccccc1-2`, with “inactive”.

Consider `O=c1cc(Cc2ccccc2)[nH]c(=S)[nH]1`, for which the molecule was classed as inactive. On to `CCOC(=O)Cc1ccc(NS(=O)(=O)c2ccc(SC)cc2)cc1`, for which the molecule was classed as inactive. Consider `NC1=NC(=Nc2cccc(Cl)c2)c2ccccc21`, for which the outcome was inactive. Consider `C#CCOc1ccc(/C=C2\SC(=S)N(Cc3cccnc3)C2=O)cc1`, for which the molecule was called inactive. As for `COCCNC(=O)c1ccc(C(=O)NCCOC)s1`, the call was inactive. In the case of `CC(Nc1ccc(Br)cn1)c1cc(Cl)ccc1O` (centres undefined) it was “inactive”. In the case of `COc1ccc(/C=N/NC(=O)c2ccc3c(c2)OCCO3)cc1[N+](=O)[O-]` it was “inactive”; in that of `COc1cc([N+](=O)[O-])cc(/C=N/NC(=O)c2cccnc2)c1O`, “inactive”. Then `O=C(Nc1cc(C(F)(F)F)ccc1N1CCOCC1)c1ccc(Br)o1`, with “inactive”. As for `Cc1nc(N2CCN(Cc3ccc4c(c3)OCO4)CC2)nc2c1C(=O)CC(c1ccco1)C2` (centres undefined), the call was inactive. In the case of `CC1CCN(S(=O)(=O)c2cccc(C(=O)N(C)C3CCS(=O)(=O)C3)c2)CC1` (centres undefined) it was “inactive”; in that of `CN1c2ccccc2C(O)=C(C(=O)Nc2ccccc2)S1(=O)=O`, “inactive”. Then `O=C(N/N=C/c1ccc(F)cc1)c1cc(-c2ccco2)nc2ccccc12`, with “inactive”.
